The text below walks through data of ChEMBL document CHEMBL3988442, “University of Dundee, Small-Polar-MMV Screening Library” (2021).

Holding throughout (parameters): scale not given: direction of the effect not stated beside the values
In experiment [1] the target is Protein translocase subunit SecA (Escherichia coli (strain K12)) (UniProt P10408). In words: Assay to Identify E. coli SecA ATPase Inhibitors. The experiment is classed as functional. The conditions noted are these: 30 µM.
The target of experiment [2] is T1, Ubiquitin-activating enzyme e1, putative (Leishmania donovani (strain BPK282A1)) (UniProt E9BSI1).
T1 sequence (whole entry): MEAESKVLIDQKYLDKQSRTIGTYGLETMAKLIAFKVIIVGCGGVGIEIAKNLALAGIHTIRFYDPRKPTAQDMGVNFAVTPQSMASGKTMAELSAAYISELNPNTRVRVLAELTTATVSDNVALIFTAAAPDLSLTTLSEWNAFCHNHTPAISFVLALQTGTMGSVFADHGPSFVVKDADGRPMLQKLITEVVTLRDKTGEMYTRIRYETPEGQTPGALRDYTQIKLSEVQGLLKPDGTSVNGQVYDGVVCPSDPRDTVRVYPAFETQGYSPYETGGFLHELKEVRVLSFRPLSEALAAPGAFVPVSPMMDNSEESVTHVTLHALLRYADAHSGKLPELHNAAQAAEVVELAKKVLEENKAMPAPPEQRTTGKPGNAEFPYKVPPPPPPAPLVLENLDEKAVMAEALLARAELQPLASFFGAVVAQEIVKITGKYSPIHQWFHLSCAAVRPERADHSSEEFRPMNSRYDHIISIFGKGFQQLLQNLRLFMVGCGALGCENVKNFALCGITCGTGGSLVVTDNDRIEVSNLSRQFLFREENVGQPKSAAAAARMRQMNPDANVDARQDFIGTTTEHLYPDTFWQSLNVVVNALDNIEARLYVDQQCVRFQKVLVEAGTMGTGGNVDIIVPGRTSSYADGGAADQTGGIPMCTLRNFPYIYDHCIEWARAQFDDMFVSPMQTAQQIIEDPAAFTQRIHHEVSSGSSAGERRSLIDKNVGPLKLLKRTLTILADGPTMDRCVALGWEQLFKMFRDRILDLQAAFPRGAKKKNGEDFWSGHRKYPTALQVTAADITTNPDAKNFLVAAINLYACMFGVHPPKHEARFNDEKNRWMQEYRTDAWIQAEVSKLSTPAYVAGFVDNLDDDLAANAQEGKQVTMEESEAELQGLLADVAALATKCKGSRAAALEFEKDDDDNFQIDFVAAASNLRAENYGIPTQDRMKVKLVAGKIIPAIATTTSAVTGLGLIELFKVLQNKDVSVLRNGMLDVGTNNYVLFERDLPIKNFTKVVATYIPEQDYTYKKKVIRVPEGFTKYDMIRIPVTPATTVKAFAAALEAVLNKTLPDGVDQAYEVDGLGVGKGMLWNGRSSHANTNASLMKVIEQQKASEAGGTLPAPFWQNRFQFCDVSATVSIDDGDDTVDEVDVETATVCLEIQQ
In words: Leishmania donovani Ubiquitin Activating Enzyme (LdE1). The experiment is classed as functional. The conditions noted are these: 30 µM.

Experiment [3] concerns the target AMP-activated protein kinase, AMPK (Homo sapiens) (UniProt P54646+O43741+P54619+Q9UGJ0+Q9Y478+Q13131+Q9UGI9). The experiment is described as follows: AMP-dependent Kinase enzyme assay. An in vitro enzyme assay that detects ADP turnover that is directly proportional to AMPK activity. This uses naive AMPK that is activated during the assay with MK-8722. Type of experiment: functional. Particulars: 30 µM.

Experiment [4] has as its target Sialic acid-binding Ig-like lectin 9 (Homo sapiens) (UniProt Q9Y336). In words: Hs-Siglec9 ALPHAscreen SOP 20170721. The conditions noted are these: 10 µM.
The next experiment relates to Trypanosoma cruzi. In words: Trypanosoma cruzi phosphomannomutase and mannose-1-phosphate guanylyltransferase assay. The conditions noted are these: 10 µM. The experiment is classed as functional.
Experiment [5] concerns the target T2, Arginase-2, mitochondrial (Homo sapiens) (UniProt P78540).
T2 sequence (whole entry): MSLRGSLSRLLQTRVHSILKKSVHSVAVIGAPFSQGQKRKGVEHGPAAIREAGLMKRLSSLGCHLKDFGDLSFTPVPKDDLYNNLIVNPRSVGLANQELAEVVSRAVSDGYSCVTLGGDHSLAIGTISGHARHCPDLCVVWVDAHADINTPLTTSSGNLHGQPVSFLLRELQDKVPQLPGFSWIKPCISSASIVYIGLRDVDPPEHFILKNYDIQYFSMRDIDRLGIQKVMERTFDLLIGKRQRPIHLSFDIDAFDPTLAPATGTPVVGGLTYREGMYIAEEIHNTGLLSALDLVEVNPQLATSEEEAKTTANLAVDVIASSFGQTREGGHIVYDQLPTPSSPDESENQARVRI
The experiment is described as follows: in vitro enzyme assay to detect the production of urea directly proportional to the activity of Arginase II. Note: in the data most compounds retested in dose-response had high values. The experiment is classed as functional. The conditions noted are these: 33.3 µM.

Experiment [6] has as its target T3, Proteasome subunit beta (Trypanosoma cruzi) (UniProt O96673).
T3 sequence (whole entry): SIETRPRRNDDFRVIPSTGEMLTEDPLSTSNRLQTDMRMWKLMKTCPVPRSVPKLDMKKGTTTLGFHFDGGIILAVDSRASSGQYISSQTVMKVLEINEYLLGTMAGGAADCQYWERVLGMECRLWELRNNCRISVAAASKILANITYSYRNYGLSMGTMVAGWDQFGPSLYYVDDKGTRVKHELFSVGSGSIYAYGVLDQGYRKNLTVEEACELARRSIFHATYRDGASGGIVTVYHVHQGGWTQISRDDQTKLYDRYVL
The experiment is described as follows: Trypanosoma cruzi proteasome chymotrypsin-like activity (TcProtChymo) assay. Note: in the data most compounds retested in dose-response had high values. The experiment is classed as functional. The conditions noted are these: 9.37 µM.

The next experiment is filed under the species Homo sapiens. In words: To identify inhibition of the IFN signalling (Jak-Stat) pathway via expression of an eGFP reporter gene under the control of an IFN-stimulated response element (ISRE) containing MxA promoter. Type of experiment: functional. The conditions noted are these: 30 µM.
Experiment [7] has as its target T4, Tyrosyl-tRNA synthetase, putative (Trypanosoma cruzi (strain CL Brener)) (UniProt Q4DSP6).
T4 sequence (whole entry): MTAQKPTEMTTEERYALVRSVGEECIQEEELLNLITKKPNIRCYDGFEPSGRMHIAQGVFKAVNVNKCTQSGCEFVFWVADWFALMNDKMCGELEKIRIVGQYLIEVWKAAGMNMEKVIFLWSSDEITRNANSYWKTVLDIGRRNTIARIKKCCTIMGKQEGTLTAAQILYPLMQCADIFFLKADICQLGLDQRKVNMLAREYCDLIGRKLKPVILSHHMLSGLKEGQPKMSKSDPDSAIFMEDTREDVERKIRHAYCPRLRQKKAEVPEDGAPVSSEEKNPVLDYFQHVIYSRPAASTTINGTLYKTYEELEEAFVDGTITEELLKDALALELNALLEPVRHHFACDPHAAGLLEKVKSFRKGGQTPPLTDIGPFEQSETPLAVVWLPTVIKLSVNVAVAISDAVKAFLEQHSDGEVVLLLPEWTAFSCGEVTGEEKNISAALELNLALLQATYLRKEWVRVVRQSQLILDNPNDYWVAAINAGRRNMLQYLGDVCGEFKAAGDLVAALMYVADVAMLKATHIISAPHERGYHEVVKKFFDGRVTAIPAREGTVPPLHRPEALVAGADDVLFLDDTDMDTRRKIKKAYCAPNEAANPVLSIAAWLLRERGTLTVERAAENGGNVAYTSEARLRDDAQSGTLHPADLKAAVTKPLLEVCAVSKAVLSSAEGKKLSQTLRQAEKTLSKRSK
In words: Trypanosoma cruzi tyrosyl tRNA synthetase (TcYRS) _High Tyrosine SOP. Note: in the data most compounds retested in dose-response had high values. Particulars: 30 µM. The experiment is classed as functional.

The target of experiment [8] is T4, Tyrosyl-tRNA synthetase, putative (Trypanosoma cruzi (strain CL Brener)). The experiment is described as follows: Trypanosoma cruzi tyrosyl tRNA synthetase (TcYRS) SOP. The conditions noted are these: 30 µM. Type of experiment: functional.
For experiment [9], the target named is Chromo domain-containing protein 1 (Saccharomyces cerevisiae (strain ATCC 204508 / S288c) (Baker's yeast)) (UniProt P32657). In words: ScCHD-1 Enzyme Inhibition Assay. Note: in the data most compounds retested in dose-response had high values. The experiment is classed as functional. Particulars: 30 µM.
Chain of Chromo domain-containing protein 1 (Saccharomyces cerevisiae (strain ATCC 204508 / S288c) (Baker's yeast)) (P32657 whole entry, the tested form may be a part): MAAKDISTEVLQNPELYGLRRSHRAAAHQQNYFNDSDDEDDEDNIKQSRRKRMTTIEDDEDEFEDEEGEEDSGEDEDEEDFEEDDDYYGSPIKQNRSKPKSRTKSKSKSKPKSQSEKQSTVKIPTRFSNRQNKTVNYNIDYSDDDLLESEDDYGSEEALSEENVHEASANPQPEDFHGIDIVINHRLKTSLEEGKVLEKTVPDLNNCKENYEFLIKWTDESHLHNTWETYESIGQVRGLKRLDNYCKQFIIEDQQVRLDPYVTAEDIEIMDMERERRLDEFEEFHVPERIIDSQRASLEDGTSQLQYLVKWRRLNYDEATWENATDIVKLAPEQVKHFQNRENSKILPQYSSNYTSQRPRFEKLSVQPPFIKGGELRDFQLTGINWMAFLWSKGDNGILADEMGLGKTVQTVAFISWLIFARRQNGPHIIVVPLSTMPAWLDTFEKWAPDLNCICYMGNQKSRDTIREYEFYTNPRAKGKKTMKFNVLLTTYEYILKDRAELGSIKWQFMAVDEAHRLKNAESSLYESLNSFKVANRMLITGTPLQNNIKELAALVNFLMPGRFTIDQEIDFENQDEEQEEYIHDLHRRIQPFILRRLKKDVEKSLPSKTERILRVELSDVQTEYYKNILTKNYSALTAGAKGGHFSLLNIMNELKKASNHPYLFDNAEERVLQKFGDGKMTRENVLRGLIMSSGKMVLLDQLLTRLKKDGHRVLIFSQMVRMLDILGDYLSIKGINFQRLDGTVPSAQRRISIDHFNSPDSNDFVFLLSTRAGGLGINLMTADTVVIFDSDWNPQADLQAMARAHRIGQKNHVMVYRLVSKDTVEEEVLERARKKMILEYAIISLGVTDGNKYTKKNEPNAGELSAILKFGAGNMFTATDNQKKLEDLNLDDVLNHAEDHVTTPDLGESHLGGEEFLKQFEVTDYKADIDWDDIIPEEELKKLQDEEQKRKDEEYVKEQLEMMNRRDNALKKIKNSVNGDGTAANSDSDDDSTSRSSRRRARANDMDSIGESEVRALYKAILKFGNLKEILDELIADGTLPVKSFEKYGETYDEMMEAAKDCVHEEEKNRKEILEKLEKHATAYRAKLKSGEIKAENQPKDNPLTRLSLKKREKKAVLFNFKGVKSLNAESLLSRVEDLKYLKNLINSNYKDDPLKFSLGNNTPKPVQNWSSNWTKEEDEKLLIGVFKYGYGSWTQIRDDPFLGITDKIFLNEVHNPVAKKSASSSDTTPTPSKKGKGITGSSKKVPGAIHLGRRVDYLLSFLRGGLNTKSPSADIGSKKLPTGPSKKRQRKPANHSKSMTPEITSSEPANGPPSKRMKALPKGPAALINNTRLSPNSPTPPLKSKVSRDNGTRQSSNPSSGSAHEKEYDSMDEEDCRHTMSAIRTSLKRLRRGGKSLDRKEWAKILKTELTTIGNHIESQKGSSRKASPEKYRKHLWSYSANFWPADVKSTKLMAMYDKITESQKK

For some assays here: Results with a measured potency or affinity are listed apart.

Chain of Protein translocase subunit SecA (Escherichia coli (strain K12)) (P10408 whole entry): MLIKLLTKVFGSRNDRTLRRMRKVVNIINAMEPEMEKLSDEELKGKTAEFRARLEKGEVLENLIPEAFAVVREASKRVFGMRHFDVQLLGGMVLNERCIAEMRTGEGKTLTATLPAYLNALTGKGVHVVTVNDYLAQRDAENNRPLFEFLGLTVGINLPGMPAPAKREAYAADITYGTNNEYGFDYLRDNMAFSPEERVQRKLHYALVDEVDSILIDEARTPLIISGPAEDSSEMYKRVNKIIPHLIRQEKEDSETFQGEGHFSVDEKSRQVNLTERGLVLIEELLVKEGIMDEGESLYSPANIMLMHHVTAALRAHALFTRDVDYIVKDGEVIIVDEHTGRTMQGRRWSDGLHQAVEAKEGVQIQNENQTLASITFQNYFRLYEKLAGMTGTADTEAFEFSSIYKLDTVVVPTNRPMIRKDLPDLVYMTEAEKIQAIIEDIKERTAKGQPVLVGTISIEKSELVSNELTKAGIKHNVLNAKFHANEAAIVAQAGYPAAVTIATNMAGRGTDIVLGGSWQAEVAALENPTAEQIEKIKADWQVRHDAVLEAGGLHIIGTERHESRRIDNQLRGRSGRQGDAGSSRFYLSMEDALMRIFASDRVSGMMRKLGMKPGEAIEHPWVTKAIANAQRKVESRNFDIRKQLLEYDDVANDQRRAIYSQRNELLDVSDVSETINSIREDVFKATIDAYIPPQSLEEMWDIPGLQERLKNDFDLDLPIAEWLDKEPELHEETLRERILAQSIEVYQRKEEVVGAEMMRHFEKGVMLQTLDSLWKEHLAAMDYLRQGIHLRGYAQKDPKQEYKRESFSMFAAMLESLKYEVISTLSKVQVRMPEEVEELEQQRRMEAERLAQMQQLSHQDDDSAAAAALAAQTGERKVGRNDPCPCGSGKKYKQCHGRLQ
Chain of Sialic acid-binding Ig-like lectin 9 (Homo sapiens) (Q9Y336 whole entry): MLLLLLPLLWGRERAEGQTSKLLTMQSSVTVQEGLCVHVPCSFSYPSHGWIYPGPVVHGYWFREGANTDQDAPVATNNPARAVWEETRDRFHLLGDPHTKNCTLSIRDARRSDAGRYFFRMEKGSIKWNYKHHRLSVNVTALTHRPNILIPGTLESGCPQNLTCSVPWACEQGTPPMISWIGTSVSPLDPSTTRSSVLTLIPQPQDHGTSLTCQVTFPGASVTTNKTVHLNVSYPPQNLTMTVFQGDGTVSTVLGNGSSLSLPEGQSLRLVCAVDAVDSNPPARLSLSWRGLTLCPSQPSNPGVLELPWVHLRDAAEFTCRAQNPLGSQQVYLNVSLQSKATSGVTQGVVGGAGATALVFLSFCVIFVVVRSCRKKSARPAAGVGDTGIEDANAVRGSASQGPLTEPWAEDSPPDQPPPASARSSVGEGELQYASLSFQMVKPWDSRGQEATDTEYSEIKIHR

Turning to `O=C(CCc1cc2n(n1)CCCN(C(=O)c1cccnc1)C2)NC1CC1`, the Percent Effect in [1] is -2.13%; in [2] it was 4.17%; in experiment [3], -1.68%; in experiment [4], -4.93%; in the experiment with Trypanosoma cruzi, -3.21%; in experiment [5], -2.21%. In addition, the Percent Effect is 10.7% in experiment [6]; 4.24% in the experiment filed under Homo sapiens; 0% in [7]; 7.69% in experiment [8]; -2.05% in [9].
Take `COc1ccc(-c2noc(CN3CCc4cncnc4C3)n2)cc1`: the Percent Effect was -3.37% in [1]; -15.8% in experiment [2]; -14.9% in [3]; 2.94% in experiment [4]; 7.52% in the experiment on Trypanosoma cruzi; 0% in [5]. For the same molecule, the Percent Effect in [6] is 18.6%; in the experiment filed under Homo sapiens, 8.69%; in experiment [7] it was 8.33%; in experiment [8] it was 9.76%; in [9], 25%.
Turning to `CC(=O)N1CCC2(CC1)COCCN2Cc1ccc(F)cc1`, the Percent Effect is -4.99% in experiment [1]; 8.11% in [2]; 4.11% in experiment [3]; -8.39% in [4]; -4.2% with Trypanosoma cruzi; -0.955% in [5]. For the same molecule, the Percent Effect in [6] was 18.1%; in the experiment listed under Homo sapiens it was -2.37%; in experiment [7] it was -1.08%; in experiment [8], 7.69%; in [9], -1.77%.
Take `O=C(NCc1cc[nH]n1)N1CCN(c2ccccc2Cl)CC1`: the Percent Effect in experiment [1] was -5%; in experiment [2] it was 23.7%; in experiment [3], -1.65%; in [4] it was 3.62%; in the experiment with Trypanosoma cruzi it was 1.96%; in experiment [5] it was -0.719%. Besides, the Percent Effect in experiment [6] was 14.1%; in the experiment filed under Homo sapiens, 15.6%; in experiment [7], 7.39%; in [8], 18.5%; in experiment [9] it was -10.1%.
Consider `CC(C)C(NC(=O)NCC1(CO)CC1)c1nnc2n1CCC2` (stereo not given), for which the Percent Effect in experiment [1] was -7.18%; in [2], 13.5%; in experiment [3], 2.82%; in [4], 15.2%; in the experiment on Trypanosoma cruzi it was 2.54%; in [5], 4.58%. Besides, the Percent Effect in [6] is 11.2%; in the experiment filed under Homo sapiens, 10.4%; in [7], 7.92%; in experiment [8], 11%; in experiment [9], -9.98%.
For `CCn1cc(N2Cc3nc(N)ncc3C2=O)cn1`, the Percent Effect in experiment [1] was -6.38%; in experiment [2] it was 12%; in [3], -9.46%; in experiment [4], -1.51%; in the experiment with Trypanosoma cruzi it was 7.47%; in experiment [5] it was -20.6%. Also, the Percent Effect in experiment [6] is 13.9%; in the experiment listed under Homo sapiens it was 2.34%; in [7], 7.41%; in experiment [8], 17.9%; in [9], -15.1%.
As to `CC(CN1CCOCC1)NCc1nncn1C1CCCCC1` (stereo not given), the Percent Effect in experiment [1] was -2.55%; in experiment [2] it was 1.39%; in experiment [3], -4.5%; in experiment [4], -12%; in the experiment with Trypanosoma cruzi, -5.54%; in [5], 3.09%. Further, the Percent Effect in experiment [6] was 9.65%; in the experiment filed under Homo sapiens, -2.46%; in experiment [7] it was 6.32%; in experiment [8], 5.13%; in experiment [9], -1.99%.
For `CCn1cc2c(n1)CN(CC1CC1)CC2COCC1CC1` (stereo not given), the Percent Effect in experiment [1] is -2.46%; in [2], 10.7%; in [3], 4.51%; in [4], -3.73%; in the experiment with Trypanosoma cruzi it was -1.77%; in experiment [5], -5.36%. Further, the Percent Effect in experiment [6] is 9.25%; in the experiment filed under Homo sapiens it was -20.4%; in experiment [7], 5.32%; in [8], 8.97%; in experiment [9], -4.66%.
Consider `Cc1nccn1CC1CCCN1S(=O)(=O)Cc1ccon1` (stereo not given), for which the Percent Effect in [1] was -1.65%; in experiment [2], 20.2%; in experiment [3], -1.52%; in experiment [4], -6.85%; in the experiment on Trypanosoma cruzi, 3.68%; in experiment [5], -6.84%. For the same molecule, the Percent Effect was 14% in experiment [6]; 7.78% in the experiment filed under Homo sapiens; 5.42% in [7]; 3.8% in experiment [8]; -7.21% in [9].
For the molecule `CCCc1noc(CCC(=O)N2CCCC2c2ccsc2)n1` (stereo not given), the Percent Effect is -3.59% in experiment [1]; -55.7% in experiment [2]; 0.791% in experiment [3]; 6.07% in experiment [4]; 1.6% with Trypanosoma cruzi; -2.28% in experiment [5]. Moreover, the Percent Effect was -0.409% in [6]; -2.86% in the experiment filed under Homo sapiens; -2.46% in [7]; -1.27% in experiment [8]; -4.16% in [9].
